Assay outcomes deposited in PubChem by National Center for Advancing Translational Sciences (NCATS).
The full list was thinned out, with hits kept by preference.
AmpC inh no detg: AmpC beta-lactamase inhibition without detergent; P00811; AmpC nitrocefin hydrolysis, absorbance 480 nm, 0.0001% Triton; Potency, µM (titrated, usually from 57.1 µM), most hits filed as inhibitors; actives 0.52% (n = 330,000); AID 485341; also: nearly all actives have a fitted effect of over 20% in size
Target sequence (P00811 whole entry, looked up): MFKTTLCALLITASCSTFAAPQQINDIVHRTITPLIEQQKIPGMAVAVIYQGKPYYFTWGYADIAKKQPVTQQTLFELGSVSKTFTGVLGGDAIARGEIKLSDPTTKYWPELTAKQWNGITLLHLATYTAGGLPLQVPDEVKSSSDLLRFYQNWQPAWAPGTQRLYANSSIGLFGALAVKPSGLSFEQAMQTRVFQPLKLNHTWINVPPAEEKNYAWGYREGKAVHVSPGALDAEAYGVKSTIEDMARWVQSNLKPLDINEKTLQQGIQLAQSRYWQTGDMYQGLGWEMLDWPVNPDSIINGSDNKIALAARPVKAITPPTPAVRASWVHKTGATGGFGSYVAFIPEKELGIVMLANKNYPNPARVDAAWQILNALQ
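AmpC (5.3 nM in the dispensed reagent) in 20 mM phosphate pH 7.0 with 0.01% (detergent screen) or 0.0001% Triton X-100 was preincubated with compounds for 15 min at room temperature. Nitrocefin was then added from an 800 uM solution, and hydrolysis was followed at 480 nm.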
AmpC inh detg: blocks E. coli AmpC beta-lactamase in detergent assay. P00811. AmpC hydrolysis of nitrocefin, absorbance 480 nm, 0.01% Triton. Potency, µM (titrated, usually from 114 µM), most hits filed as inhibitors. actives 0.041% (n = 370,000). AID 485294; also: nearly all actives have a fitted effect of over 25% in size
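AmpC (5.3 nM in the dispensed reagent) in 20 mM phosphate pH 7.0 with 0.01% (detergent screen) or 0.0001% Triton X-100 was preincubated with compounds for 15 min at room temperature. Nitrocefin was then added from an 800 uM solution, and hydrolysis was followed at 480 nm.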
AMA1 RON2 block: inhibitors of Plasmodium falciparum AMA1-RON2 interaction | Potency, µM (top dose mostly 58.2 µM), most hits filed as inhibitors | actives 0.2% (n = 360,000) | AlphaScreen AMA1-biotinylated RON2 peptide binding | AID 720542; also: nearly all actives have a fitted effect of over 45% in size
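AMA1 (3D7) with his tag at 25 nM final met compounds first, then biotinylated RON2 peptide at 25 nM; detection used donor plus acceptor beads, 10 µg/mL apiece, read by AlphaScreen after 30 min at room temperature.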
Shiga inhibitor: Shiga toxin inhibition; inhibition, % at 38.7 µM; actives 9.2% (n = 290,000); Vero cells, Shiga toxin protein synthesis inhibition reporter; in the data active = inhibition mostly above about 28%, no sharp cut-off; inactive = mostly below about 43%
Cycloheximide cs: counter-screen for Shiga toxin inhibitors: cycloheximide protein synthesis inhibition; cell reporter, cycloheximide protein synthesis inhibition counterscreen; actives 12% (n = 300,000); max response, %; in the data active = max response mostly above about 13%, no sharp cut-off; inactive = mostly below about 14%; also: read at 38.3 µM for the half of the compounds with a filed dose
SARS PLP yeast: inhibitors of SARS-CoV papain-like protease in yeast. S. cerevisiae expressing SARS-CoV PLpro, growth rescue. Potency, µM (titrated, usually from 32.9 µM), most hits filed as activators. actives 0.19% (n = 330,000). AID 485353; calls by dose curve; also: nearly all actives have a fitted effect of over 55% in size
Large screens that a line does not name were inactive; ! = a repeat was not active. Unless noted, calls follow the shape of the dose curve; as a rule, active = well fitted curve in the direction sought with a large enough effect; inconclusive = small, poorly fitted or top-dose-only effect, or another doubt; inactive = no such curve, though single readings can be large; an effect the other way counts as inactive or inconclusive.

COc1ccc(C2=NOC(Cn3nc(C(=O)O)cc3-c3ccccc3)C2)cc1 (centres undefined)	none
Cc1c(C(=O)Nc2cccc(Cl)c2)c2ccccn2c1CCc1ccncc1	Shiga inhibitor 37
Cc1ccc(NC(=O)C2C3C=CC4(CN(Cc5cccnc5)C(=O)C24)O3)cc1 (centres undefined)	AmpC inh detg inconclusive
O=C(Nc1ccc(-c2csnn2)cc1)C(Cl)(Cl)Cl	Shiga inhibitor 111, Cycloheximide cs 37
COc1ccc(C2/C=C\CN(C(=O)c3ccc(C)cc3)CC(=O)N2Cc2ccc(F)cc2)cc1 (centres undefined)	Shiga inhibitor 163!, Cycloheximide cs 82!
CC(=O)c1c(C)[nH]c(C(=O)Nc2ccc(C)c(C)c2)c1C	Shiga inhibitor 65, Cycloheximide cs 36
COc1ccc(C(C(=O)NC2CCCC2)N(C(=O)c2snc(-c3ccc(F)cc3)c2N)c2ccccc2)cc1 (centres undefined)	AmpC inh detg inconclusive
CCOC(=O)c1ccc(NC(=O)Nc2nc3ccccc3s2)cc1	none (no result: AmpC inh no detg, AmpC inh detg, Shiga inhibitor, Cycloheximide cs, SARS PLP yeast)
COc1ccc(N2C(=O)CC(N3CCN(S(=O)(=O)c4ccc(Cl)cc4)CC3)C2=O)cc1 (centres undefined)	AmpC inh detg inconclusive
Cc1ccc(O)c(NC(=O)c2cc(-c3ccccc3)on2)c1	Cycloheximide cs 66.3, SARS PLP yeast inconclusive (no result: Shiga inhibitor)
Cn1c(SCc2nc3ccccc3[nH]2)nnc1-c1ccccn1	none (no result: AmpC inh no detg, SARS PLP yeast)
Cc1cc(N2CCOCC2)n2ncc(-c3ccc(Cl)cc3)c2n1	Shiga inhibitor 120, Cycloheximide cs 75
O=C(NCCc1cn2ccccc2n1)c1cc(COc2c(F)cccc2F)on1	Cycloheximide cs 17.1
CCNc1nc(NC(C)C)nc(SCCOC(=O)c2ccccc2)n1	AmpC inh detg inconclusive
CCN1CCN(Cc2nnc(-c3ccccc3)o2)CC1	AmpC inh detg inconclusive
Cc1ccc(CSc2nnc(NC(=O)C3COc4ccccc4O3)s2)cc1 (centres undefined)	none
Cc1occc1C(=O)Nc1cccc2ccccc12	Shiga inhibitor 67, Cycloheximide cs 56
CN(C)C(=O)c1cc(C(=O)c2ccccc2F)c[nH]1	none
NS(=O)(=O)c1ccc(NC(=O)COC(=O)c2cn(-c3ccccc3)nc2-c2ccc(F)cc2)cc1	AmpC inh no detg 12.6µM
CCC1CCCN1Cn1cnc2c([nH]c3ccc(OC)cc32)c1=O (centres undefined)	none
COc1ccc(-c2csc(=NCCO)n2-c2ccccc2)cc1	AMA1 RON2 block inconclusive, Shiga inhibitor 71, Cycloheximide cs 17
CCn1cc(CN2CCCC(C(=O)Nc3cccc(-n4cccn4)c3)C2)cn1 (centres undefined)	none (no result: AmpC inh no detg, AmpC inh detg, Shiga inhibitor, Cycloheximide cs, SARS PLP yeast)
C[C@H]1[C@H](NC(=O)C(=NOC(C)(C)C(=O)O)c2csc(N)n2)C(=O)N1S(=O)(=O)O	AmpC inh no detg 5µM, AmpC inh detg 4µM (no result: Shiga inhibitor, Cycloheximide cs, SARS PLP yeast)
O=C(NCc1ccccc1)c1cccc(COc2cccc(Cl)c2)c1	none
CC[C@]12c3[nH]c4cc(CCC(=O)N(C)C)ccc4c3CCN1C(=O)[C@@H](CC(=O)NC(C)(C)C)C[C@@H]2C(=O)N1CCN(C(=O)c2ccco2)CC1	none (no result: AmpC inh detg, Shiga inhibitor, Cycloheximide cs)
CC(C)NC(=O)c1cnc(N2CCN(c3ccccn3)CC2)c2ccccc12	none
Cc1ccc2c(COC(=O)c3ccccc3F)cc(=O)oc2c1	Shiga inhibitor 128.0, Cycloheximide cs 26.7
Cc1ccccc1/C=N/NC(=O)c1sccc1C	AmpC inh detg inconclusive, Shiga inhibitor 66, Cycloheximide cs 38
Cc1ccc(S(=O)(=O)N2CCN(C(=O)COC(=O)/C=C/c3ccc([N+](=O)[O-])cc3)CC2)c(C)c1	none (no result: AmpC inh detg, Shiga inhibitor, Cycloheximide cs)
Cc1ccc(-c2noc(-c3ccno3)n2)cc1	Shiga inhibitor 82, Cycloheximide cs 49
COC(=O)c1ccc(/C=N/NC(=O)CC(=O)NCC(C)C)cc1	AmpC inh no detg inconclusive
CC(C)(C)SCCNC(=O)COc1ccccc1	Cycloheximide cs 27
C=CCNC(=O)COc1ccc(Oc2ccccc2)cc1	Shiga inhibitor 64, Cycloheximide cs 52
Cc1cc(OCc2cc(C(=O)NCCN3CCCCC3CO)no2)cc(C)c1Cl (centres undefined)	none
CCC(C)N(C(=O)COC(=O)CNC(=O)c1sc2ccccc2c1Cl)C1CCS(=O)(=O)C1 (centres undefined)	Cycloheximide cs 46
CN(c1ccccc1)S(=O)(=O)c1ccc2[nH]c(=O)oc2c1	none
COc1ccc(CCNC(=O)c2cccc(S(=O)(=O)N3CCCCCC3)c2)cc1	none (no result: Shiga inhibitor, Cycloheximide cs)
CC1=C/C(=N\OS(=O)(=O)c2ccccc2)C(C)=CC1=O	AMA1 RON2 block inconclusive, Cycloheximide cs 8.3
Nn1c(COc2ccc(Cl)cc2)nc2ccccc2c1=O	AmpC inh detg inconclusive, Shiga inhibitor active, Cycloheximide cs 24
CCOC(=O)C(NC(=O)NC1CCCCC1)(c1ccccc1)C(F)(F)F (centres undefined)	none
CC1CC(Nc2ccccc2)=NC1(C)C (centres undefined)	AmpC inh detg inconclusive
Cn1c(=O)c2ccccc2n2c(=S)[nH]nc12	none
COc1ccc(OCc2cc(C(=O)N(C)C(C)c3ccon3)no2)c(Cl)c1 (centres undefined)	Shiga inhibitor 72.5, Cycloheximide cs 34.3
O=C(NCCc1ccccc1)c1ccc2nc(-c3ccco3)c(-c3ccco3)nc2c1	AmpC inh no detg 16µM
COc1ccccc1Nc1nc(C)cs1	Shiga inhibitor 85!, Cycloheximide cs 22!
COc1ccc(Cl)cc1Nc1nc(-c2sc(NC(=O)c3ccco3)nc2C)cs1	none
O=C(c1ccncc1)c1ccc(NC(=O)c2cccs2)cc1	Shiga inhibitor 148.1, Cycloheximide cs 29.2
O=C(NCCc1ccc(Cl)cc1)c1n[nH]c2ccccc12	Shiga inhibitor 40
C=CCn1c(SCc2nc3ccccc3[nH]2)nnc1-c1ccccn1	Cycloheximide cs 27.2
C=CCc1c(C)nc2c(-c3ccccc3)cnn2c1N1CCOCC1	Shiga inhibitor 84, Cycloheximide cs 58
COc1ccccc1N1CCN(Cc2ccc(O)c3ncccc23)CC1	Cycloheximide cs 21
Cc1cc(=O)[nH]c(SCC(=O)N2CCCC2)n1	none (no result: AmpC inh detg, Shiga inhibitor, Cycloheximide cs)
CC1=C(C)/C(=N\OS(=O)(=O)c2ccc(C)cc2)C=CC1=O	AMA1 RON2 block inconclusive
CC1(C)CC(=O)C=C(Nc2cc(-c3ccccc3)[nH]n2)C1	none
O=C1c2ccccc2S(=O)(=O)N1CC1CC(c2ccc(Cl)cc2)=NO1 (centres undefined)	AmpC inh detg inconclusive, Shiga inhibitor 66, Cycloheximide cs 61
Cc1ccc(-c2cnn3c(N4CCOCC4)cc(C)nc23)cc1	Shiga inhibitor 108, Cycloheximide cs 68
O=C(Nc1nnc(-c2ccc(Cl)cc2)o1)C1CCCCC1	none
C=CCNC(=O)/C(C#N)=C/c1c(C)nn(-c2ccc(Cl)cc2)c1Cl	none
O=C(Nc1nc2c(s1)CCCC2)C1COc2ccccc2O1 (centres undefined)	Shiga inhibitor 45, Cycloheximide cs 38
FC(F)(F)c1cnc(Oc2ccc(-c3nnco3)cc2)c(Cl)c1	none
c1ccc(-c2nc(-c3ccco3)cs2)nc1	AmpC inh detg inconclusive, Shiga inhibitor 107, Cycloheximide cs 30
CCOC(=O)Cc1csc(NC(=O)c2ccc(NC(C)=O)cc2)n1	none
